Assay results as given in PubChem BioAssay AID1159580 (chemical genetic matrix, 2015).
Where “and” joins values, the source holds several entries; their conditions need not be identical. Equal entries are not always repeated. In all, about 5,500 compounds went through this assay and about 2,000 (36%) were called active. About 18% were inconclusive and are not listed. No stated cut-off is given here; in the data, active means normalized growth mostly below about 0.91 (no sharp cut-off); inconclusive means no clear call, values can overlap the other calls; inactive means mostly above about 0.92. This is one part of the list.

Test: chemical genetic growth profiling, strain panel (AID 1159580);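 further: tested at 20 µM; growth read once vehicle control cultures reached saturation at 30 °C; 1 = growth at the plate median or of vehicle wells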
Details: S. cerevisiae deletion strains, growth OD

Measured: normalized growth

CCN(CC)C(=O)N1CCN(C)CC1
inactive: locus YAL021C, strain ccr4, stronger effect = lower value 0.984 | locus YAL026C, strain drs2, stronger effect = lower value 0.967 | locus YAL030W, strain snc1, stronger effect = lower value 0.967 | locus YBL061C, strain skt5, stronger effect = lower value 0.976 | locus YBR009C, strain hhf1, stronger effect = lower value 0.957 | locus YBR021W, strain FUR4, stronger effect = lower value 0.974 | locus YBR023C, strain chs3, stronger effect = lower value 0.981 | locus YBR171W, strain sec66, stronger effect = lower value 0.99 | locus YBR229C, strain ROT2, stronger effect = lower value 1.01 | locus YBR231C, strain swc5, stronger effect = lower value 0.97 | locus YBR279W, strain paf1, stronger effect = lower value 0.981 | locus YCL011C, strain gbp2, stronger effect = lower value 0.971 | locus YCL016C, strain dcc1, stronger effect = lower value 0.973 | locus YCL029C, strain bik1, stronger effect = lower value 0.999 | locus YCL069W, strain vba3, stronger effect = lower value 0.984 | locus YCR088W, strain abp1, stronger effect = lower value 0.994 | locus YDL005C, strain med2, stronger effect = lower value 0.963 | locus YDL035C, strain GPR1, stronger effect = lower value 1.04 | locus YDL040C, strain nat1, stronger effect = lower value 0.973 | locus YDL074C, strain BRE1, stronger effect = lower value 1.03 | locus YDL101C, strain DUN1, stronger effect = lower value 1.01 | locus YDL134C, strain PPH21, stronger effect = lower value 1.04 | locus YDL185W, strain tfp1, stronger effect = lower value 0.994 | locus YDL192W, strain arf1, stronger effect = lower value 1 | locus YDR001C, strain nth1, stronger effect = lower value 0.958 | locus YDR069C, strain doa4, stronger effect = lower value 0.976 | locus YDR101C, strain arx1, stronger effect = lower value 1 | locus YDR137W, strain rgp1, stronger effect = lower value 0.917 | locus YDR150W, strain NUM1, stronger effect = lower value 1.02 | locus YDR159W, strain sac3, stronger effect = lower value 0.964 | locus YDR162C, strain NBP2, stronger effect = lower value 1.02 | locus YDR195W, strain ref2 0.943 | locus YDR297W, strain sur2, stronger effect = lower value 0.979 | locus YDR318W, strain mcm21, stronger effect = lower value 1.01 | locus YDR334W, strain swr1, stronger effect = lower value 0.982 | locus YDR335W, strain msn5, stronger effect = lower value 0.95 | locus YDR388W, stronger effect = lower value 1 | locus YDR392W, strain spt3, stronger effect = lower value 0.956 | locus YDR502C, strain sam2, stronger effect = lower value 1 | locus YEL003W, strain gim4, stronger effect = lower value 0.965 | locus YEL037C, strain rad23, stronger effect = lower value 0.978 | locus YEL061C, strain CIN8 (second series), stronger effect = lower value 0.973 | locus YEL061C, strain CIN8, stronger effect = lower value 1.01 | locus YER015W, strain faa2, stronger effect = lower value 0.979 | locus YER016W, strain bim1, stronger effect = lower value 0.94 | locus YER110C, stronger effect = lower value 0.991 | locus YER111C, strain swi4, stronger effect = lower value 0.969 | locus YER155C, strain BEM2 (second series), stronger effect = lower value 0.984 | locus YER155C, strain BEM2, stronger effect = lower value 1.01 | locus YER167W, strain BCK2, stronger effect = lower value 1.01 | locus YFR010W, strain ubp6, stronger effect = lower value 0.959 | locus YGL078C, strain dbp3, stronger effect = lower value 0.997 | locus YGL086W, strain mad1, stronger effect = lower value 1.02 | locus YGL167C, strain pmr1, stronger effect = lower value 0.983 | locus YGL173C, strain kem1, stronger effect = lower value 0.986 | locus YGL227W, strain vid30, stronger effect = lower value 0.982 | locus YGL240W, strain doc1, stronger effect = lower value 0.956 | locus YGL248W, strain PDE1, stronger effect = lower value 1.01 | locus YGL253W, strain hxk2, stronger effect = lower value 0.948 | locus YGR078C, strain PAC10, stronger effect = lower value 1.02 | locus YGR135W, strain pre9, stronger effect = lower value 0.996 | locus YGR252W, strain gcn5, stronger effect = lower value 0.912 | locus YHR013C, strain ard1, stronger effect = lower value 0.942 | locus YHR027C, strain rpn1, stronger effect = lower value 0.971 | locus YHR030C, strain SLT2, stronger effect = lower value 1.02 | locus YHR079C, strain IRE1 (second series), stronger effect = lower value 0.993 | locus YHR079C, strain IRE1, stronger effect = lower value 1.02 | locus YHR094C, strain hxt1, stronger effect = lower value 1 | locus YHR129C, strain ARP1, stronger effect = lower value 1.01 | locus YHR142W, strain chs7, stronger effect = lower value 0.954 | locus YHR200W, strain rpn10, stronger effect = lower value 1 | locus YIL066C, strain RNR3, stronger effect = lower value 1.04 | locus YIL073C, strain SPO22, stronger effect = lower value 1.02 | locus YIL125W, strain kgd1, stronger effect = lower value 1 | locus YIR030C, strain dcg1, stronger effect = lower value 1.01 | locus YJL092W, strain hpr5, stronger effect = lower value 0.985 | locus YJL095W, strain BCK1 (second series), stronger effect = lower value 0.965 | locus YJL095W, strain BCK1, stronger effect = lower value 1 and 1.04 | locus YJL115W, strain asf1, stronger effect = lower value 0.946 | locus YJL129C, strain trk1, stronger effect = lower value 0.951 | locus YJL134W, strain LCB3, stronger effect = lower value 1.01 | locus YJL154C, strain vps35, stronger effect = lower value 0.983 | locus YJL164C, strain tpk1, stronger effect = lower value 0.959 | locus YJL166W, strain qcr8, stronger effect = lower value 0.999 | locus YJL168C, strain set2, stronger effect = lower value 0.992 | locus YJL187C, strain SWE1 (second series), stronger effect = lower value 1.01 | locus YJL187C, strain SWE1, stronger effect = lower value 0.973 | locus YJR043C, strain POL32, stronger effect = lower value 1.04 | locus YJR066W, strain TOR1, stronger effect = lower value 0.965
